# Laboratory results reported in PubChem BioAssay AID504913 (The Scripps Research Institute Molecular Screening Center, 2011).
# Some of the results follow. Values without a mark were called inactive. Cut-off read from the data, not from the text of the source: active = activation above about 18%; inactive = the rest.
# Assay: OPRM1-OPRD1 heterodimerization promoters, counter-screen for HTR5A agonist project, cell-based, luminescence (AID 504913)
# Settings: U2OS counter-screen cells, complementation luminescence, 3 h; at 9.3 µM; active compounds read high
structure (smiles),measurement,value
CCCCCCCCCCCCn1ccc(=N)cc1,activation,2.92%
